# According to PubChem BioAssay (NCI):
# The panel holds about 83,000 compounds, 20% with a hit somewhere; the sample as a whole holds those more often.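 Note: values are percent growth. 100 is the growth of untreated cells, values between 100 and 0 indicate rising inhibition; between -100 and 0 indicates cell death.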 Values without a mark were called inactive. The source made the active and inactive calls. Rule for the calls: active = growth percent below 10; inactive = the rest.
# Experiments:
# Test in all cases: NCI-60 one-dose screen, 48 h (100 = growth as untreated, 0 = no growth, -100 = all killed)
# Details in all cases: 10 µM unless noted
# T-47D breast = tested on: T-47D breast
# BT-549 breast = tested on: BT-549 breast
# MDA-MB-435 melanoma = tested on: MDA-MB-435 melanoma
# SW-620 colon = tested on: SW-620 colon
# MCF7 breast = tested on: MCF7 breast
# HCT-116 colon = tested on: HCT-116 colon
# HCC-2998 colon = tested on: HCC-2998 colon
# KM12 colon = tested on: KM12 colon
Structure (SMILES),growth (T-47D breast),growth (BT-549 breast),growth (MDA-MB-435 melanoma),growth (SW-620 colon),growth (MCF7 breast),growth (HCT-116 colon),growth (HCC-2998 colon),growth (KM12 colon)
c1cnc2[nH]cc(-c3csc(-c4cn(CCCN5CCCCC5)c5ccccc45)n3)c2c1,63.1%,90.9%,1.72% (active),-47.4% (active),22.2%,60.6%,87.6%,63.3%
CN(C)c1ccc(-c2ccc(-c3ccc(C(=N)N)c(F)c3)s2)cc1,-60.3% (active),95.7%,-95.4% (active),-75% (active),-69.7% (active),-89.3% (active),-95.4% (active),-87.9% (active)
C=C1C(=O)O[C@H]2[C@H]1CC/C(COC(=O)NCc1c[nH]c3ccccc13)=C\CC[C@@]1(C)O[C@@H]21,37.8%,50.7%,46.9%,2.62% (active),17.1%,-12.3% (active),97.9%,96.9%
Cc1ccc(S(=O)(=O)Nc2ccc(-c3cc(-c4cccc(F)c4)c(C#N)c(=O)[nH]3)cc2)cc1,41.9%,74.7%,96.3%,73.5%,16.9%,8.61% (active),104%,72.9%
COc1cc(-c2cc(-c3nc4ccc(F)cc4[nH]3)[nH]n2)cc(OC)c1OC,-21.3% (active),6.58% (active),5.65% (active),52.1%,9.15% (active),31.2%,66.6%,12.9%
Cn1cc(-c2csc(-c3cn(CCNC(=O)OC(C)(C)C)c4ccc(F)cc34)n2)c2cccnc21,1.12% (active),65.4%,77.6%,88.4%,47.3%,82.6%,93.5%,52.7%
Cn1cc(-c2csc(-c3cn(CCN)c4ccccc34)n2)c2cccnc21,20%,59.6%,16.6%,44.2%,16.7%,36.9%,65.3%,46.3%
CC(c1ccccc1)N1C(=O)C(C2SC(=S)N(C(C)c3ccccc3)C2=O)SC1=S (stereo not given),73.2%,89.5%,57.2%,54.7%,25.8%,57%,107%,67.9%
Cn1cc(-c2csc(-c3cn(C(=O)OC(C)(C)C)c4ccc(Br)cc34)n2)c2cccnc21,74.3%,103%,102%,90.4%,81.5%,67.4%,101%,101%
NC(Cc1ccc(O)cc1)C(=O)N/N=C/c1ccccc1O (stereo not given),98.1%,95.4%,108%,107%,96.2%,97.2%,100%,97.6%
OCCNc1nc(Nc2ccc(Cl)c(Cl)c2)nc2ccccc12,67.9%,77.8%,50%,28.6%,30.3%,29.7%,-37.9% (active),35.5%
COc1ccc(CCN2C(=O)C(C)(C)SC2=S)cc1OC,104%,105%,99.2%,103%,98.5%,97.6%,106%,101%
Nc1nc2c3ccncc3cc(-c3cccc(Cl)c3)c2c2cnccc12,32%,37%,66.8%,36.5%,33.4%,5.95% (active),74.9%,46.2%
O=S(=O)(NCCNc1cc(-c2cn(-c3ccccc3)nc2-c2cccc(O)c2)ccn1)c1ccc(Br)cc1,10.5%,45.6%,22.4%,32.4%,13%,24%,-61.8% (active),17.3%
Cc1nn2c(-c3nc4cc(Cl)c(Cl)cc4[nH]3)c(-c3ccc(F)cc3)nc2s1,-0.149% (active),44.2%,26.6%,39.5%,40.1%,2.83% (active),75.8%,39.3%
C=C(C)[C@@H]1CC[C@]2(C=O)CC[C@]3(C)[C@H](CC[C@@H]4[C@@]5(C)C/C(=C/c6cccnc6)C(=O)C(C)(C)[C@@H]5CC[C@]43C)[C@@H]12,31.9%,75.6%,95.3%,76.2%,40.5%,43.8%,99%,78.3%
CC/C=C\C[C@H]1CC=C2C(=O)C=C[C@@H]2CC=CCCCC(=O)O[C@@H](CCCCC)CC=C2C(=O)C=C[C@@H]2CC=CCCCC(=O)O[C@@H](CCCCC)CC=C2C(=O)C=C[C@@H]2CC=CCCCC(=O)O[C@@H](CCCCC)CC=C2C(=O)C=C[C@@H]2CC=CCCCC(=O)O1,29.5% [7.9 µM],-17.3% [7.9 µM] (active),-23.1% [7.9 µM] (active),9.77% [7.9 µM] (active),20.4% [7.9 µM],-53.6% [7.9 µM] (active),88.6% [7.9 µM],21.1% [7.9 µM]
CCN(CC)CCCCCCNc1ccnc2cc(Cl)ccc12,91%,86.3%,88.5%,83.3%,82.7%,59.1%,107%,84.9%
COc1ccc2[nH]c(-c3ccc(Cl)cc3)cc(=O)c2c1,116%,92.9%,94.7%,98.2%,91.4%,102%,100%,98.8%
C/C(=N\NC(=O)C(C)SC(C)C(=O)N/N=C(\C)c1cccnc1)c1cccnc1 (stereo not given),104%,106%,106%,96.9%,95.7%,110%,106%,107%
COc1cc(OC)c2c(c1)c1nc3cc(C)c(C)cc3nc1n2CCN(C)C,74.3%,97.4%,91.7%,66%,66.2%,69.7%,93.9%,86.3%
Cn1c2c(c3ccc(Cl)cc31)-n1cccc1C2=O,95.2%,92.6%,112%,93.7%,74.2%,76.9%,101%,100%
N#Cc1cnc2cc(OC[C@@H](O)CO)c(NC(=O)C3CCCC3)cc2c1Nc1ccc(OCc2cccc(F)c2)c(Cl)c1,-15.1% (active),-72.8% (active),20.3%,15.8%,-68.1% (active),-32.2% (active),-65.2% (active),45%
CCCCCC1CCCCN1C(=O)OCC (stereo not given),92.4%,98.1%,115%,105%,99.3%,93.6%,94.4%,110%
C#CCn1c2c(c3ccccc31)C[C@]1(C)[C@H]3CC[C@@H]4[C@@H]5C(=CCC[C@H]5C(=C)C)CC[C@@]4(C)[C@]3(C)CC[C@H]1C2(C)C,106%,100%,102%,98.2%,95.7%,101%,102%,102%
N#CC1C(=N)Cc2ccccc2-c2ccccc21 (stereo not given),60.9%,41.5%,-23.8% (active),19.2%,31.4%,33.1%,86.8%,18%
CCCCC[C@H]1C/C=C2/C(=O)C(Cl)=C[C@@H]2C/C=C\CCCC(=O)O1,-33.7% (active),-77.3% (active),-48.2% (active),-48.8% (active),0.987% (active),-86.9% (active),-68.7% (active),-33.9% (active)
C=C1C(=O)O[C@H]2[C@H]1CC/C(COC(=O)N[C@H](Cc1c[nH]c3ccccc13)C(=O)OC)=C\CC[C@@]1(C)O[C@@H]21,-45.3% (active),26.4%,54.8%,-1.92% (active),14.7%,-58.2% (active),101%,92.6%
N#C/C(=C\c1ccc(-c2ccc(Br)cc2)o1)c1nc(-c2cccs2)cs1,40%,96.8%,101%,99.8%,28.9%,91%,91.8%,95.9%
Cc1ccncc1C(=O)O,107%,99.8%,101%,97.3%,101%,107%,116%,98.6%
